Rab9 promoter act: activates the Rab9 promoter. Huh7 Rab9 promoter-luciferase reporter, luminescence, 24 h. Potency, µM (series often up to 9.22 µM), inactives show at the top dose activation, negative = inhibition, hits mostly activators. hit rate 2.8% among 320,000. AID 485297; also: % of control where 0% means no effect; nearly all actives have a fitted effect of over 60% in size
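Cells were plated at 1500 per well in reduced-serum medium with 10% FBS and left 2 h. Compound in DMSO was then added for 24 h at 37 °C. Reporter signal was read by luminescence after 10 min with luciferase detection reagent.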
NPC1 promoter act: activates the NPC1 promoter; Huh7 NPC1 promoter luciferase reporter, 24 h; Potency, µM (titrated, usually from 9.22 µM), without a hit: at the top dose activation, usual class: activators; hit rate 2.4% among 320,000; also: % of control where 0% means no effect; nearly all actives have a fitted effect of over 60% in size
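Huh7 reporter cells (NPC1 promoter driving luciferase) are dosed with compound for 24 h at 37 °C, 5% CO2; luciferase detection reagent is then added and luminescence measured after 10 min at ambient temperature.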
SMN2 splice up: enhancers of SMN2 splice variant expression; HEK293 SMN2-luciferase splicing reporter, luminescence, 30-36 h; Potency, µM (doses to about 46.1 µM), without a hit: at the highest dose activity change, positive = activation, usual class: activators; hit rate 2.8% among 210,000; also: % of control where 0% means no effect; nearly all actives have a fitted effect of over 55% in size
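qHTS luciferase splicing reporter: luminescence rises when SMN2 exon 7 is included in transfected HEK293 cells. Compound exposure lasted 30-36 h at 37C, with 4.5 mM final sodium butyrate as control, followed by a ONE-Glo read.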
ELG1 genotox: genotoxicity induction in ELG1-luciferase HEK293T cells | HEK293T ELG1-luciferase reporter, luminescence, 16 h | Potency, µM (series often up to 46 µM), for the others: at the highest dose activity change, positive = activation, most hits filed as activators | hit rate 1.3% among 330,000; also: % of control where 0% means no effect; nearly all actives have a fitted effect of over 60% in size
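DMSO vehicle served as control against compound-treated ELG1-luciferase HEK293T cells; exposure lasted 16 hr at 37 °C and 5% CO2, followed by ONE-Glo luminescence detection after 30 min.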
FLuc modulator: firefly luciferase modulation, counter-screen for miR-21 project | hit rate 6.9% among 360,000 | Potency, µM (series often up to 57.5 µM), for the others: at the top dose activity change, negative = inhibition, hits mostly inhibitors | purified FLuc, Km substrates, luminescence inhibition | P08659;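 also: plate controls were vehicle for no effect and reference inhibitor for full effect; nearly all actives have a fitted effect of over 55% in size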
Target sequence (P08659 whole entry, looked up): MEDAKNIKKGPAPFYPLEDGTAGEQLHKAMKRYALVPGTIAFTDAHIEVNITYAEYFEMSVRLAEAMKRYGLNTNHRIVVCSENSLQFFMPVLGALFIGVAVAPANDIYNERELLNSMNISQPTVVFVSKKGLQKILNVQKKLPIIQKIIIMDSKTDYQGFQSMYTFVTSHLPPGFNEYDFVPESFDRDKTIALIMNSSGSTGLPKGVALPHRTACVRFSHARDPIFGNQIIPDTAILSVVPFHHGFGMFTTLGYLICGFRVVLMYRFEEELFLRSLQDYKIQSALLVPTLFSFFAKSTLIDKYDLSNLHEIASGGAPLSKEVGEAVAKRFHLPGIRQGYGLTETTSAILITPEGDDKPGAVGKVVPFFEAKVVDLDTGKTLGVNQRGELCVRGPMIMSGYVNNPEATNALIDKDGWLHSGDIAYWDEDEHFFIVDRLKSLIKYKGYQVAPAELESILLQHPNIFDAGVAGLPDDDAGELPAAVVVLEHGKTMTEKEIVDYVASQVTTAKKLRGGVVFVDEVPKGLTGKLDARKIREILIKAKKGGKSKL
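Biochemical qHTS of compounds, final roughly 60 µM downward over six points, against 10 nM purified firefly luciferase using Km concentrations of substrates (10 uM D-luciferin, 10 uM ATP) in Tris acetate pH 7.5 buffer; luminescence output.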
* hit, by the source's call; ? = inconclusive; · = no result shown; [ ] = dose if it differs, or a comment. The list is not random: actives were taken first. Their share in the collection is about 7.4%. Calls follow the shape of the dose curve; as a rule, active = well fitted curve in the direction sought with a large enough effect; inconclusive = small, poorly fitted or top-dose-only effect, or another doubt; inactive = no such curve, though single readings can be large; an effect the other way counts as inactive or inconclusive. Potency is read from the fitted curve at half-maximal effect.

SMILES	Rab9 promoter act	NPC1 promoter act	SMN2 splice up	ELG1 genotox	FLuc modulator
C=CCN=c1scc(-c2ccc3c(c2)NC(=O)CO3)n1/N=C(\C)c1ccccn1	-39.0%	-32.9%	-65.0%	-6.5%	5.5%
O=C(Nc1ccc2ccccc2c1)c1ccccc1F	0.631µM*	0.501µM*	·	2.59µM*	1.35µM*
CN1C[C@@H]2[C@@H]3C(=O)N(Cc4ccccc4)C(=O)[C@@H]3[C@](C)(C1=O)N2C(=O)c1ccc(Cl)cc1	·	·	·	3.3%	·
COc1cccc(OC)c1C(=O)Nc1cccc(-c2cn3ccsc3n2)c1	·	·	·	·	23.9µM*
O=C(NC(=S)Nc1ncc(Br)cc1Br)c1ccccc1	11.0%	?	·	?	21.3µM*
Cc1ccc(N2C(=O)CCC2(C(N)=O)c2ccccc2)cc1 (stereo not given)	-1.0%	0.2%	·	1.7%	-1.2%
COc1ccc(CCNC(=O)CSc2cn(CCNC(=O)c3cccc(C(F)(F)F)c3)c3ccccc23)cc1OC	·	·	-65.7%	·	-17.0%
CC(C)=NOCc1ccc(-c2cn([C@@H]3COC[C@H]3O)nn2)cc1	-0.4%	-0.5%	10.9%	5.7%	-13.7%
CN(CC(=O)Nc1ccc(F)cc1)C(=O)Cn1nnc(-c2ccccc2)n1	-2.5%	-4.0%	·	3.1%	5.6%
CC(=O)Nc1cccc(NC(=O)COc2ccc3c(c2)CCC3)c1	16.9%	12.5%	·	-0.3%	8.49µM*
O=C(O)c1ccc(N/N=C/c2cn(Cc3ccc(F)cc3)c3ccccc23)cc1	2.82µM*	2µM*	·	11.6µM*	8.49µM*
Cc1ccc(OCC(=O)Nc2ccc(S(=O)(=O)Nc3cc(C)nc(C)n3)cc2)c(Br)c1	·	·	-9.4%	·	?
Cc1ccc(NC(=O)c2cnn(-c3ccccc3)c2C)c(C)c1	3.16µM*	2.51µM*	·	?	12µM*
Cc1ccc(Cn2c(Sc3ncccn3)nc3c2c(=O)[nH]c(=O)n3C)cc1	-2.4%	1.1%	5.2%	-9.7%	3.9%
CN(C)S(=O)(=O)c1ccc(NC(=O)c2ccc3ncsc3c2)cc1	14.8%	24.4%	·	?	?
O=C(NCCc1ccccc1)c1ccc(Cn2c(SCc3cccc(F)c3)nc3cccnc32)cc1	-2.2%	4.9%	·	·	-10.2%
Cn1ncc2cc(NC(=S)NC(=O)c3ccccc3)ccc21	2µM*	2µM*	20.2%	9.0%	12µM*
O=C(Nc1ccc(Oc2cccnc2)cc1)c1ccccc1F	2.82µM*	?	-1.3%	3.1%	12µM*
Fc1ccc(N2CCN(C3=Nc4cccc5cccc3c45)CC2)cc1	14.5%	24.0%	-0.1%	2.3%	15.1µM*
CC(=O)Nc1ccc(NC(=O)CSc2ccc(-c3ccc4c(c3)OCO4)nn2)cc1	24.2%	25.7%	?	?	-19.3%
Oc1ccccc1C1=Nc2nc3ccccc3n2C(c2ccccc2)C1 (stereo not given)	16.2%	7.1%	19.0%	?	10.7µM*
O=C(O)c1ccc(N/N=C/c2ccc(-c3ccc(Cl)cc3Cl)o2)cc1	20.9%	?	·	?	0.953µM*
COc1ccc(NC(=O)c2cc(Br)ccc2Cl)c([N+](=O)[O-])c1	-2.6%	-3.2%	-10.5%	4.5%	3.8%
CCOC(=O)c1nn(-c2ccc3c(c2)OCO3)cc1O	?	3.16µM*	?	?	12µM*
COc1ccc(N2C(=O)c3ccccc3NC23CCCCC3)cc1	2.51µM*	2.82µM*	12.6µM*	?	10.7µM*
SMILES	Rab9 promoter act	NPC1 promoter act	SMN2 splice up	ELG1 genotox	FLuc modulator
COc1ccc(-c2cn3cc(Cl)ccc3n2)cc1OC	?	16.2%	11.2µM*	?	7.57µM*
COc1ccc(CNC(=O)CN(C(=O)c2csnn2)c2cccc(C(C)=O)c2)cc1	-0.3%	-0.5%	·	-3.5%	-0.7%
NC(=O)c1ccccc1NC(=O)/C=C/c1c(Cl)cccc1Cl	3.16µM*	?	45.7%	11.9%	19µM*
Cc1cccc(-n2c(SCC(=O)c3ccccc3)nnc2-c2ccc(Br)cc2)c1	·	·	·	·	0.1%
Clc1cccc(N/N=C/c2ccc(N3CCOCC3)s2)c1	20.7%	-0.8%	-5.4%	-9.4%	9.53µM*
C/C(=N\NC(=O)c1cc(C(C)C)[nH]n1)c1ccco1	2.51µM*	3.98µM*	2.82µM*	?	12µM*
CCOc1ccccc1-c1n[nH]c(=S)o1	-3.8%	-1.8%	-1.7%	-1.8%	-17.9%
CC(=O)c1ccc(NC(=O)COC(=O)c2ccccc2N=Nc2ccc(N(C)C)cc2)cc1	11.8%	1.2%	?	-2.8%	5.36µM*
O=C(O)Cc1sc(Nc2ccccc2)nc1-c1cccs1	27.1%	?	·	?	12µM*
COc1ccc(C2c3[nH]c4ccccc4c3CCN2C(=O)Cc2nonc2C)c(F)c1 (stereo not given)	?	19.8%	·	9.6%	4.78µM*
Cc1occc1C(=O)N/N=C/c1cccs1	?	?	24.7%	11.0%	?
